# HT1080NT lethal – qHTS for induction of synthetic lethality in tumor cells producing 2HG: qHTS for the HT-1080-NT fibrosarcoma cell line; HT-1080-NT fibrosarcoma viability, CellTiter-Glo ATP luminescence, 48 h; Potency, µM (highest dose often 46.1 µM), usual class: cytotoxic; 360,000 compounds, 1.6% hits; AID 686970, 2013;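 note: NT is the 2HG producing partner of a matched IDH1 knockdown line; nearly all actives have a fitted effect of over 55% in size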
#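 Viability of the 2HG-overproducing fibrosarcoma line after 48 hours of compound exposure at 37 degrees C was determined by luminescence with CellTiter-Glo, and concentration-effect curves were then fitted and categorized.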
# ATXN2 expr inh – Primary qHTS for Inhibitors of ATXN expression; HEK-293 ATXN2-luciferase reporter, luminescence, 24 h; Potency, µM (highest dose often 57 µM), most hits filed as inhibitors; 360,000 compounds, 0.72% hits; AID 1745845, 2022; note: nearly all actives have a fitted effect of over 55% in size
#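 ATXN2-luciferase reporter cells (luciferase flanked by upstream and downstream ATXN2 gene portions) were treated 24 h at 37 °C with compounds at up to 57 uM. SteadyGlo luminescence gave expression; GF-AFC fluorescence gave viability.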
# KB-V1 cytotox – qHTS assay for MDR1-selective chemotherapeutics: Primary screen using the drug-selected MDR subline cells KB-V1; KB-V1 MDR cells viability, CellTiter-Glo, 72 h; Potency, µM (doses to about 46.1 µM), most hits filed as cytotoxic; 400,000 compounds, 3.4% hits; AID 1347076, 2019; note: nearly all actives have a fitted effect of over 60% in size
#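 KB-V1 cells (P-gp-expressing MDR subline of KB-3-1) in phenol-red-free DMEM with 10% FBS were exposed to library compounds over a concentration series for 72 h at 37 degrees C. Viability read by CellTiter-Glo luminescence; concentration-effect curves fitted after normalization.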
# KB-3-1 tox – qHTS assay for MDR1-selective chemotherapeutics: Primary screen using the parental adenocarcinoma cell KB-3-1. KB-3-1 viability, CellTiter-Glo ATP luminescence, 72 h. Potency, µM (highest dose often 46.1 µM), usual class: cytotoxic. 400,000 compounds, 1.4% hits; note: nearly all actives have a fitted effect of over 60% in size
#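 Cytotoxicity in the drug-sensitive parental line KB-3-1 was scored as loss of CellTiter-Glo luminescence following 72 h incubation with compound. Values come from curve fitting of normalized concentration-response data.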
# S2 tox – Viability Counterscreen for Primary qHTS for Inhibitors of ATXN expression; S2 cells (HEK-293 line with an ATXN2-luciferase reporter) viability, CellTiter-Fluor protease fluorescence, 24 h; Potency, µM (titrated, usually from 56.7 µM), most hits filed as cytotoxic; 400,000 compounds, 0.49% hits; AID 651635, 2014; note: nearly all actives have a fitted effect of over 40% in size
# HT1080 IDH1KD tx – qHTS for induction of synthetic lethality in tumor cells producing 2HG: qHTS for the HT-1080-IDH1KD cell line; HT-1080 IDH1 knockdown viability, ATP luminescence, 48 h; Potency, µM (titrated, usually from 46.1 µM), most hits filed as cytotoxic; 360,000 compounds, 2% hits; AID 686971, 2013
#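 Cytotoxicity counter-line: IDH1KD HT-1080, 48 h, CellTiter-Glo. Curves classed by r2, magnitude and activity.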
# Numbers stand for hits; – = inactive; ? = inconclusive; · = not tested or not shown; ! = not active in a repeat; [ ] = remark or other dose. Hits are enriched below; roughly 6.2% of the tested compounds scored in any of these assays. Calls come from the whole dose curve; as a rule, active = well fitted curve in the direction sought with a large enough effect; inconclusive = small, poorly fitted or top-dose-only effect, or another doubt; inactive = no such curve, though single readings can be large; an effect the other way counts as inactive or inconclusive.
SMILES,HT1080NT lethal,ATXN2 expr inh,KB-V1 cytotox,KB-3-1 tox,S2 tox,HT1080 IDH1KD tx
CCC(=NCCc1c(C)[nH]c2ccc(C)cc12)C1=C(O)CC(c2ccccc2)CC1=O (stereo not given),?,–,–,0.73µM,–,1.3µM
COc1ccc(C)cc1NC(=O)CN(c1cc(C(F)(F)F)ccc1Cl)S(C)(=O)=O,·,–,–,–,–,·
CCCC(C)c1nc(C(N)=O)c2[nH]c(=O)n(-c3ccc(OC)c(OC)c3)c2n1 (stereo not given),–,–,5.8µM,–,–,–
COCCCNc1ncnc2sc(C(=O)N3CCOCC3)c(C)c12,·,·,·,·,–,·
C/C(=N\NC(=O)CSc1nc(C)cc(C)n1)c1cccs1,–,–,–,–,–,–
CC(=O)Nc1ccc(C=CC=Cc2cccc([N+](=O)[O-])c2)cc1,–,–,21µM,–,?,–
O=C(NCc1ccccc1)c1ccc(Cn2cc(C(F)(F)F)ccc2=O)cc1,–,–,13µM,–,–,–
O=C(c1ccccc1)N1N=C(c2ccccc2)CC1c1ccccc1O (stereo not given),23.1µM,–,–,–,–,25.9µM
O=C(CCl)Nc1cccc(Oc2ccccc2)c1,?,9.5µM,?,?,·,?
CCOC(=O)c1cccc(NC(=O)CSc2nnc(COc3ccccc3)n2CC)c1,–,–,11.6µM,–,–,–
CCOC(=O)c1c(NC(=O)Cc2coc3cc(C)cc(C)c23)sc2c1CCC2,·,–,–,–,–,·
CCOC1=C2CN(S(=O)(=O)c3ccc(Cl)cc3)[C@H](c3ccccc3)C[C@@H]2N(S(=O)(=O)c2ccc(C)cc2)[C@H](c2ccccc2)C1,–,–,–,–,–,–
O=C(CSc1nnc(Cn2nnc3ccccc32)o1)Nc1ccc(Cl)cc1,–,–,–,–,–,–
Cc1ccc(SC[C@H](C)CN2CC[C@H](C)CCC2=O)cc1,–,–,18.4µM!,?,?,–
Cc1ccc(C)c(CN2C(=O)CSc3ccc(C(=O)NCCc4ccc(Cl)cc4)cc32)c1,·,–,–,–,?,·
Cc1cc(=O)c2ccccc2n1Cc1ccccc1,–,?,?,–,–,?
Cc1ccc(-c2csc(NC(=O)c3ccc(-c4ccccc4)cc3)n2)o1,–,–,14.6µM,?,?,–
COc1ccc(CCNC(=O)/C=C/c2ccc3ccccc3n2)cc1OC,?,–,18µM,?,?,23µM
O=C(CN1CCCCCCC1)Nc1ccc(Cl)cc1Cl,–,–,–,–,–,–
CCCCNc1ncnc2c1cnn2-c1ccccc1,?,–,?,6.5µM,?,15µM
O=C(O)c1cccnc1Nc1ccc(Cl)cc1,–,–,11.6µM,7.31µM,–,–
Cc1oc(-c2ccc(C(=O)NCc3ccc(N(C)C)cc3)cc2)nc1COc1ccccc1,·,–,–,–,–,·
O=C(NN1CCCCC1)c1cccc(COc2ccc(Cl)cc2)c1,–,–,15µM,–,?,–
Cc1ccc2c(c1)-c1c(ssc1=S)C(C)(C)N2C(=O)c1ccco1,?,?,–,–,–,?
CN1CCN(c2ccc(-c3cc(NC=O)c4ncc(-c5ccc(F)cc5)n4c3)cc2)CC1,?,–,–,?,?,?
SMILES,HT1080NT lethal,ATXN2 expr inh,KB-V1 cytotox,KB-3-1 tox,S2 tox,HT1080 IDH1KD tx
C=C(C)C1CC=C(C)/C(=N/NC(=O)c2ccc(NC(=O)CCC)cc2)C1 (stereo not given),–[9.24 µM],–,–,–,–,–
Cc1ccc(Cn2c(=N)n(CC(=O)c3ccc([N+](=O)[O-])cc3)c3ccccc32)cc1,–,20µM,15µM,18µM,·,–
O=C(Nc1ccc2ccccc2c1)Nc1nnc(-c2ccccn2)s1,·,·,–,?,·,·
C/C(N)=C(/C#N)C(=O)CSc1nc2ccccc2c(=O)n1Cc1ccc(C)cc1,?,–,?,?,?,16.4µM
COc1ccc(-n2c(SCC(=O)NCc3ccccc3)nc3c([nH]c4ccccc43)c2=O)cc1,·,–,–,–,–,·
O=C(N/N=C/c1ccccc1O)C1SCCCS1,?,?,–,?,–,16.4µM
Nc1ncn([C@@H]2O[C@H](CO)[C@@H](O)[C@@H]2O)c(=O)n1,·,5.4µM,·,·,·,·
COc1ccc(-c2[nH]c(-c3ccc(C)cc3)nc2SCC(=O)Nc2nccs2)cc1,?,–,23.1µM,?,–,?
CCc1cccc(C)c1NC(=O)CN1CCCN(Cc2ccccc2Cl)S1(=O)=O,·,·,–,?,·,·
CCOc1ccc(CNC(=O)c2ccc3c(Cl)c4c(nc3c2)CCCC4)cc1,·,–,–,–,–,·
CCOC(=O)c1ccccc1NC(=O)Nc1ccc(OC)c(OC)c1,–,–,–,–,–,–
Cc1ccc(C)c(N2CCN(C(=O)Cn3c(=O)[nH]c4ccsc4c3=O)CC2)c1,–,–,21µM,–,–,–
S=C(NC1CCCCC1)N(CCc1nc2ccccc2[nH]1)C1CCCC1,–,–,16.4µM,?,–,–
CC(C)C[C@H]1CNC(=S)N1C[C@H]1CCCN1C[C@H](CC(C)C)N1C[C@H](Cc2ccc(O)cc2)N(CC2CCCCC2)C1=S,18.4µM,?,16.4µM,?,·,20.6µM
Cn1c2ccccc2c2c(C(=O)N3CCN(c4cccc(Cl)c4)CC3)cn(C3CCCCC3)c(=O)c21,·,·,–,–,·,·
Nc1nn(-c2ccccc2)c(N)c1N=Nc1ccccc1,?,–,5.8µM,?,–,16µM
CCN(Cc1ccccc1)C(c1cc2ccc(C)cc2[nH]c1=O)c1nnnn1CCOC (stereo not given),–,–,14.6µM,–,–,–
Cc1ccc(-n2cc(CNCCn3nc(C)cc3C)c(-c3ccc(F)cc3)n2)cc1,20.6µM,?,–,–,?,?
CCOc1cc(-c2c(C#N)c(N)nc3c2CCc2ccccc2-3)ccc1O,–,–,23µM,?,?,?

# High-throughput results from PubChem BioAssay.
